Key:
Conditions in all cases: concentration: 1 μM, replicates: in singlicate; n = 1
CSNK1G1 = system: CSNK1G1
CSNK1G2 = system: CSNK1G2
CSNK1G3 = system: CSNK1G3
CSNK2A1 = system: CSNK2A1
CSNK2A2 = system: CSNK2A2
CTK = system: T1, CTK
T1 construct: gene MATK

DAPK1 = system: DAPK1
DAPK2 = system: DAPK2
DAPK3 = system: DAPK3
DCAMKL1 = system: T2, DCAMKL1
T2 construct: gene DCLK1

DCAMKL2 = system: T3, DCAMKL2
T3 construct: gene DCLK2

DCAMKL3 = system: T4, DCAMKL3
T4 construct: gene DCLK3

DDR1 = system: DDR1
DDR2 = system: DDR2
DLK = system: T5, DLK
T5 construct: gene MAP3K12

DMPK2 = system: T6, DMPK2
T6 construct: gene CDC42BPG

DMPK = system: DMPK
DRAK1 = system: T7, DRAK1
T7 construct: gene STK17A

DRAK2 = system: T8, DRAK2
T8 construct: gene STK17B

DYRK1A = system: DYRK1A
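Further: KINOMEscan kinase panel screen.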

SMILES	%Inh (CSNK1G1) [%]	%Inh (CSNK1G2) [%]	%Inh (CSNK1G3) [%]	%Inh (CSNK2A1) [%]	%Inh (CSNK2A2) [%]	%Inh (CTK) [%]	%Inh (DAPK1) [%]	%Inh (DAPK2) [%]	%Inh (DAPK3) [%]	%Inh (DCAMKL1) [%]	%Inh (DCAMKL2) [%]	%Inh (DCAMKL3) [%]	%Inh (DDR1) [%]	%Inh (DDR2) [%]	%Inh (DLK) [%]	%Inh (DMPK2) [%]	%Inh (DMPK) [%]	%Inh (DRAK1) [%]	%Inh (DRAK2) [%]	%Inh (DYRK1A) [%]
CCOc1nccc(-c2c(-c3ccc(F)cc3)ncn2C2CCNCC2)n1 [SB-249175]	0	32	0	56	65	0	0	0	0	25	24	10	0	7	0	75	15	0	0	1
COc1cccc2c(-c3ccncc3)c(-c3ccc(F)cc3)nn12 [GW468513]	10	14	31	11	12	8	0	0	21	0	0	0	96.2	90	46	98.9	0	0	0	15
O=C(Nc1n[nH]c2nc(-c3ccccc3)ccc12)C1CC1 [SB-708999]	0	0	68	23	75	0	0	11	4	4	6	0	3	32	0	50	0	0	0	15
Nc1ncc(-c2ccc3nccc(-c4ccncc4)c3c2)cc1S(=O)(=O)N1CCCCC1 [GSK1693850]	0	18	33	2	0	0	11	26	30	15	0	0	2	12	42	15	0	0	5	8
Cl.Cl.NC(CNC(=O)c1cc(Br)c(-c2ccnc3[nH]ccc23)s1)c1ccccc1 (stereo not drawn) [GSK1322949]	30	59	60	90	84	0	41	31	54	37	18	0	0	29	43	59	72	93.8	4	84
Cc1cc(-c2c(-c3ccc(F)cc3)ncn2CCCN2CCOCC2)nc(N)n1 [SB-222517]	0	8	0	0	0	0	0	21	38	40	2	0	0	21	0	0	16	13	15	0
CN(c1ccc2c(c1)nc(NCc1ccccc1)n2C)c1ccnc(Nc2ccc(CS(C)(=O)=O)cc2)n1.Cl [GW811603]	0	4	0	16	8	5	13	0	0	0	0	99.4	99.5	100	14	0	9	0	0	5
O=C(Nc1n[nH]c2cc(-c3cccs3)ccc12)C1CC1 [SB-731284]	0	0	0	62	80	45	12	2	3	12	3	0	10	23	26	0	0	14	12	15
O=C(Nc1c(F)cccc1F)c1cc(C(=O)c2ccccc2F)c[nH]1 [GSK1326180]	0	0	21	0	0	0	0	4	4	0	0	36	0	13	14	0	0	10	0	2
COc1cc(Nc2nccc(N3CCC(NC(=O)Nc4ccc5c(c4)OCO5)C3)n2)cc(OC)c1OC (stereo not drawn) [GSK1379766]	10	0	4	4	16	0	5	0	7	7	7	0	0	6	53	10	0	0	4	12
COc1cc(Nc2ccnc3cc(-c4ccncc4)ccc23)cc(OC)c1OC.Cl [GW494610]	0	0	7	7	0	0	0	0	9	0	0	0	57	81	47	46	0	0	0	12
COC(=O)Nc1nc2ccc(Oc3ccc(CC(=O)Nc4cc(C(F)(F)F)ccc4F)cc3)cc2[nH]1 [GW680903]	0	0	14	0	0	0	0	0	0	11	0	0	100	97.4	30	0	0	54	0	13
COC(=O)Nc1nc2cc(Oc3ccc(NC(=O)Nc4cccc(SC)c4)cc3)ccc2[nH]1.Cl [GW697999]	6	0	1	0	0	0	0	43	1	21	6	29	100	98.7	32	0	0	8	0	12
CN(C)CCNS(=O)(=O)c1ccc(-c2ccnc3[nH]ccc23)cc1 [GSK977620]	0	0	5	30	11	0	76	44	88	18	16	15	7	0	26	30	74	71	28	69
CCNC(=O)/C=C/c1n[nH]c2cc(Sc3ccccc3C(=O)NC)ccc12	13	0	13	24	0	6	13	8	15	0	11	30	0	0	9	3	3	49	0	21
Cc1ccc(Nc2ccnc(Nc3ccc(C)c(F)c3)n2)cc1O.Cl [GW582868]	0	0	0	0	9	0	0	0	4	11	0	0	10	12	40	0	0	0	0	20
CN(c1ccc(NC(=O)N2CCN(CCCN3CCOCC3)CC2)cc1)c1ccnc(Nc2ccc(CS(C)(=O)=O)cc2)n1.Cl [GW830899]	19	6	5	0	0	0	4	0	0	0	0	5	36	54	24	0	0	0	13	0
Nc1ncnc2scc(-c3ccc(NC(=O)Cc4cc(F)ccc4F)cc3)c12.O=C(O)C(F)(F)F [SB-731254-M]	26	36	40	13	14	67	0	100	100	27	11	16	58	24	0	23	6	3	10	12
CN(c1ccc(NC(=O)Nc2cccc(Cl)c2)cc1)c1ccnc(N)n1.Cl [GW830707]	12	0	0	0	0	13	0	0	0	0	0	4	97.7	99.3	0	0	4	0	17	0
N#CC1(c2cccc(C(=O)Nc3cccc(Oc4ccc5nc(NC(=O)C6CC6)sc5n4)c3)c2)CC1	0	7	0	0	0	0	0	44	13	3	0	0	98.6	99.2	0	6	5	2	7	0
Cc1ccc(NC(=O)c2cccc(N3CCCCC3)c2)cc1-c1ccc(C(=O)NCC2CC2)cc1 [GSK1917008]	8	0	24	29	10	17	0	0	29	16	19	0	100	64	8	100	3	0	9	27

— publication PMC5540273 (PLoS ONE, 2017)
